Measured values from the supplement of paper PMC10981050.
Values joined by “and” are separate entries in the source; they are usually repeats but may differ in a detail not shown here. Equal entries are not always repeated. Structures can show the parent of a compound that is named as a salt.

Tests used:
Experiment in all cases: cell viability relative to vehicle control; higher = less cytotoxic
Conditions in all cases: 10 µM
K562 = system: K562
How it was run: (§1)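 Screening covered the Selleck bioactive, kinase and epigenetic probe libraries, less identity-inconsistent compounds, on CRISPR-edited mutant clones and isogenic wild-type clones of four leukaemia lines. Cells, at 2000 per well in 50 µL medium, received a single 10 µM acoustically dispensed dose. After 48 h the supernatant was removed and CellTiter-Glo luminescence was read. Viability was analysed in Genedata Screener as percent of the on-plate vehicle control.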

MARIMO = system: MARIMO
How it was run: as §1

MOLM14 = system: MOLM14
How it was run: as §1

OCI-AML2 = system: OCI-AML2
How it was run: as §1

| SMILES | cell viability (K562; SRSF2 genotype: SRSF2 P95H/wt) | cell viability (K562; SRSF2 genotype: SRSF2 wt/wt) [%] | cell viability (MARIMO; SRSF2 genotype: SRSF2 P95H/wt) [%] | cell viability (MARIMO; SRSF2 genotype: SRSF2 wt/wt) [%] | cell viability (MOLM14; SRSF2 genotype: SRSF2 P95H/wt) [%] | cell viability (MOLM14; SRSF2 genotype: SRSF2 wt/wt) [%] | cell viability (OCI-AML2; SRSF2 genotype: P95H/wt) [%] | cell viability (OCI-AML2; SRSF2 genotype: wt/wt) [%] |
| --- | --- | --- | --- | --- | --- | --- | --- | --- |
| CC1=C(O)C(=O)C=C2C1=CC=C1[C@@]2(C)CC[C@@]2(C)[C@@H]3C[C@](C)(C(=O)O)CC[C@]3(C)CC[C@]12C [Celastrol] | 0.95% and 0.55% | 0.65 | 0.44 | 0.52 | 0.47 | 0.51 | 0.35 | 0.44 |
| O=C(/C=C/c1ccccc1)OC[C@H]1O[C@@H](O[C@@H]2OC=C[C@H]3[C@H](O)[C@@H]4O[C@]4(CO)[C@@H]23)[C@H](O)[C@@H](O)[C@@H]1O [Picroside I] | 99.3% and 101% | 105 | 98.8 | 98.7 | 101 | 103 | 104 | 100 |
| OC(c1ccccc1)(c1ccccc1)C1CCNCC1 [Azacyclonol] | 93.7% and 92.3% | 95.1 | 85.4 | 94.4 | 94.7 | 97.8 | 89 | 94.5 |
| CC[C@@H](C(N)=O)N1CCCC1=O [Levetiracetam] | 110% and 104% | 102 | 102 | 109 | 101 | 108 | 106 | 106 |
| CCc1c2c(nc3ccccc13)-c1cc3c(c(=O)n1C2)COC(=O)[C@]3(O)CC [7-Ethylcamptothecin] | 7.64% and 19.6% | 10.4 | 5.75 | 3.52 | 0.48 | 0.48 | 0.36 | 0.82 |
| CCN(C)C(=O)Oc1cccc([C@H](C)N(C)C)c1 [Rivastigmine tartrate (Exelon)] | 103% and 106% | 101 | 101 | 105 | 99.5 | 108 | 104 | 113 |
| COc1ccc2c(c1)/C(=C/c1cnc[nH]1)C(=O)N2 | 91.8% and 96.2% | 88 | 33.7 | 39.8 | 22.1 | 3.31 | 15.4 | 24.6 |
| C/C(=C\c1csc(C)n1)[C@@H]1C[C@@H]2O[C@@H]2CCC[C@H](C)[C@H](O)[C@@H](C)C(=O)C(C)(C)[C@@H](O)CC(=O)O1 [Epothilone A] | 22.5% and 33% | 32.5 | 7.48 | 5.2 | 6.35 | 2.31 | 7.11 | 8.21 |
| C=C1CCC2C(/C=C(\C)C(=O)C3(OC(C)=O)CC(C)C(OC(=O)c4ccccc4)C3C1OC(C)=O)C2(C)C (stereo unspecified) [Euphorbia factor L3] | 48% and 62.5% | 59.5 | 34.8 | 33.8 | 47.6 | 32.9 | 65.8 | 22.4 |
| COc1cc2c(cc1OC)[C@@H](Cc1ccc(O)c(Oc3cc4c(cc3OC)CCN(C)[C@@H]4Cc3ccc(O)cc3)c1)N(C)CC2.[O-][Cl+3]([O-])([O-])O [Liensinine perchlorate] | 76.2% and 65.4% | 65.4 | 55.5 | 66.8 | 50.4 | 56.1 | 51.5 | 45 |
| CN1CCCCC1Cn1cc(C(=O)c2cc([N+](=O)[O-])ccc2I)c2ccccc21 (stereo unspecified) | 83.1% and 88.8% | 87.2 | 84.2 | 103 | 3.13 | 2.06 | 76.2 | 65.5 |
| Cc1sc2c(c1C)C(c1ccc(Cl)cc1)=N[C@@H](CC(=O)OC(C)(C)C)c1nnc(C)n1-2 | 53.8% and 59.9% | 61.5 | 22.3 | 30.9 | 15.9 | 11.6 | 17.5 | 30.2 |
| CCC1(c2ccc(N)cc2)CCC(=O)NC1=O (stereo unspecified) [Aminoglutethimide (Cytadren)] | 98.1% and 103% | 110 | 96.7 | 101 | 99.8 | 103 | 107 | 108 |
| COc1ccc2c(c1OC)CC1c3c(cc4c(c3-2)OCO4)CCN1C (stereo unspecified) [Crebanine] | 93.7% and 93.3% | 95.9 | 80.5 | 83 | 95.9 | 93.4 | 80.6 | 84.5 |
| COc1ccc(N(C(=O)Oc2c(C)cccc2C)c2ccnc(Nc3ccc(N4CCN(C)CC4)cc3)n2)c(OC)c1 | 7.22% and 20.7% | 6.62 | 72.3 | 58.7 | 38.8 | 35.4 | 23.5 | 28.6 |
| CN1C2CCC1CC(O)C2 (stereo unspecified) [Tropine] | 105% and 98.9% | 97.2 | 104 | 110 | 99.5 | 103 | 94.5 | 108 |
| CC(C)=CCCC(C(=O)O)C1CCC2(C)C3=C(CCC12C)C1(C)CCC(=O)C(C)(C)C1CC3 (stereo not drawn) [Beta-Elemonic] | 96% and 89.7% | 87.7 | 92.7 | 99 | 88.8 | 93.1 | 100 | 101 |
| O=C1CCC[C@@H]2[C@H]3CCCN4CCC[C@@H](CN12)[C@@H]34 [Matrine ((+)-Matrine)] | 94.4% and 112% | 102 | 107 | 110 | 105 | 106 | 106 | 103 |
| CCC(COC(=O)c1cc(OC)c(OC)c(OC)c1)(c1ccccc1)N(C)C (stereo unspecified) [Trimebutine maleate] | 99% and 90.6% | 98.2 | 87.9 | 90.3 | 88.9 | 98.2 | 89.9 | 97.4 |

| SMILES | cell viability (K562; SRSF2 genotype: SRSF2 P95H/wt) | cell viability (K562; SRSF2 genotype: SRSF2 wt/wt) [%] | cell viability (MARIMO; SRSF2 genotype: SRSF2 P95H/wt) [%] | cell viability (MARIMO; SRSF2 genotype: SRSF2 wt/wt) [%] | cell viability (MOLM14; SRSF2 genotype: SRSF2 P95H/wt) [%] | cell viability (MOLM14; SRSF2 genotype: SRSF2 wt/wt) [%] | cell viability (OCI-AML2; SRSF2 genotype: P95H/wt) [%] | cell viability (OCI-AML2; SRSF2 genotype: wt/wt) [%] |
| --- | --- | --- | --- | --- | --- | --- | --- | --- |
| O=C(O)c1nn(Cc2ccc(Cl)cc2Cl)c2ccccc12 [Lonidamine] | 97% and 107% | 101 | 107 | 97.7 | 98.1 | 95.6 | 99.5 | 92.2 |
| NCC(=O)O.[C-]#[O+].[C-]#[O+].[C-]#[O+].[Cl][Ru] | 104% and 93.3% | 96.2 | 88.5 | 99.2 | 88.6 | 90.8 | 91.9 | 114 |
| CC(C)=CCCC(C)(O)C1CCC2(C)C1C(O)CC1C3(C)CCC(OC4OC(CO)C(O)C(O)C4O)C(C)(C)C3CCC12C [(20R)Ginsenoside Rh2] | 90.5% and 92.8% | 96 | 101 | 102 | 102 | 96 | 98.5 | 106 |
| CN1C(=O)[C@@]23C[C@]4([C@]56C[C@@]78SS[C@@](CO)(C(=O)N7[C@H]5Nc5ccccc56)N(C)C8=O)c5ccccc5N[C@@H]4N2C(=O)[C@]1(CO)SS3 [Chaetocin] | 0.42% and 0.29% | 0.65 | 0.27 | 0.33 | 0.25 | 0.28 | 0.23 | 0.24 |
| C[C@]12CC[C@H]3[C@@H](CC[C@@]45O[C@@H]4C(O)=C(C#N)C[C@]35C)[C@@H]1CC[C@@H]2O [Trilostane] | 92.4% and 94.7% | 97.6 | 87.4 | 92.5 | 95.4 | 102 | 123 | 118 |
| CC1=C[C@]23C(=O)[C@@H](C=C(CO)[C@@H](O)[C@]2(O)[C@H]1O)[C@H]1[C@@H](C[C@H]3C)C1(C)C [Ingenol] | 113% and 98.6% | 111 | 109 | 107 | 111 | 108 | 68.2 | 79 |
| c1csc(-c2ccc(-c3cccs3)s2)c1 [2,2':5',2''-Terthiophene] | 95.8% and 89.3% | 97.1 | 88.1 | 100 | 91.7 | 98.7 | 84.6 | 85.4 |
| CC(C)c1ccc(CO)cc1 [4-Isopropylbenzyl Alcohol] | 107% and 98.3% | 97.1 | 99.9 | 110 | 102 | 105 | 87.7 | 97.4 |
| CN(C)C1C(=O)C(C(N)=O)=C(O)C2(O)C(=O)C3=C(O)c4c(O)cccc4C(C)(O)C3CC12 (stereo unspecified) [Tetracycline hydrochloride] | 84.5% and 91.2% | 90.4 | 90.7 | 96.3 | 102 | 98.3 | 89.3 | 95.9 |
| CC(C)c1cc2c(c(O)c1O)[C@@]1(C(=O)O)CCCC(C)(C)[C@@H]1CC2 [Carnosic acid] | 70.2% and 83.7% | 86.6 | 41.8 | 5.17 | 43.8 | 41.1 | 33.2 | 27.1 |
| c1ccc2c(c1)[I+]c1ccccc1-2 [Diphenyleneiodonium chloride (DPI)] | 25.4% and 25.3% | 25 | 19.6 | 25.4 | 3.2 | 2.99 | 11.4 | 16.4 |
| Cc1cc(C(=O)CN2CCCC2)c(C)n1-c1ccc(F)cc1 | 93.7% and 94% | 89.1 | 80.6 | 98.2 | 83.7 | 94.7 | 88.4 | 85.8 |
| C=C[C@@H]1C2=CCOC(=O)C2=CO[C@H]1O[C@@H]1O[C@H](CO)[C@@H](O)[C@H](O)[C@H]1O [Gentiopicroside] | 97.2% and 95.7% | 96.3 | 94.5 | 99 | 98.5 | 104 | 94 | 108 |
| C[N+]1(C)CCCC(OC(=O)C(O)(c2ccccc2)c2ccccc2)C1 (stereo unspecified) [mepenzolate bromide] | 106% and 102% | 98.9 | 103 | 112 | 104 | 104 | 101 | 105 |
| C[C@@]12C[C@@H](c3ccoc3)OC(=O)[C@@H]1CC[C@]1(C)[C@H]2[C@@H]2C=C[C@@]1(O)C(=O)O2 [Columbin] | 104% and 96.4% | 102 | 99 | 106 | 108 | 100 | 104 | 103 |
| C=C[C@H]1CN2CC[C@@]3(C(=O)Nc4ccccc43)[C@@H]2C[C@@H]1/C(=C\OC)C(=O)OC [Isocorynoxeine] | 81.8% and 92.6% | 82.3 | 77.4 | 72.7 | 84.4 | 79.5 | 88.2 | 83.3 |
| O=Cc1ccccc1 [Benzoic aldehyde] | 98.9% and 98% | 95 | 86.4 | 91.5 | 93 | 92.4 | 85.4 | 88.3 |
| CC(=O)O[C@@H]1[C@H]2[C@@H](OC(=O)Cc3ccccc3)[C@@H](C)C[C@]2(OC(C)=O)C(=O)/C(C)=C/[C@@H]2[C@H](CC[C@]13CO3)C2(C)C [Euphorbia factor L1] | 105% and 96.6% | 100 | 89.8 | 102 | 102 | 104 | 95.9 | 105 |
